Test results as given in PubChem BioAssay AID1159580 (chemical genetic matrix, 2015).
Several values for one entry are separate records, joined by “and”; a condition that tells them apart may be missing. Equal values may be shown once. In all, about 5,500 compounds went through this assay and about 2,000 (36%) were called active. Another 18% or so got no clear call; they are omitted. No stated cut-off is given here; in the data, active means normalized growth mostly below about 0.91 (no sharp cut-off); inconclusive means no clear call, values can overlap the other calls; inactive means mostly above about 0.92. The list shows a part of the results.

Assay: chemical genetic growth profiling, strain panel (AID 1159580);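 further: tested at 20 µM; growth read once vehicle control cultures reached saturation at 30 °C; 1 = growth at the plate median or of vehicle wells; lower values mean less growth of the strain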
Details: S. cerevisiae deletion strains, growth OD

Measured: normalized growth

CC(=O)CC(c1ccccc1)c1c(O)c2ccccc2oc1=O (configuration not stated)
inactive: locus YAL013W, strain DEP1, hits give low values 1.01 | locus YAL021C, strain ccr4, hits give low values 1.01 | locus YAL026C, strain drs2, hits give low values 0.991 | locus YAL030W, strain snc1, hits give low values 0.991 | locus YBL061C, strain skt5, hits give low values 0.998 | locus YBR009C, strain hhf1, hits give low values 1 | locus YBR021W, strain FUR4, hits give low values 0.996 | locus YBR023C, strain chs3, hits give low values 0.996 | locus YBR171W, strain sec66, hits give low values 0.991 | locus YBR229C, strain ROT2, hits give low values 1 | locus YBR231C, strain swc5, hits give low values 1 | locus YBR279W, strain paf1, hits give low values 0.993 | locus YCL011C, strain gbp2, hits give low values 0.999 | locus YCL016C, strain dcc1, hits give low values 0.994 | locus YCL029C, strain bik1, hits give low values 1.03 | locus YCL061C, strain MRC1, hits give low values 1 | locus YCL069W, strain vba3, hits give low values 1 | locus YCR088W, strain abp1, hits give low values 1 | locus YDL005C, strain med2, hits give low values 0.999 | locus YDL035C, strain GPR1, hits give low values 1.02 | locus YDL040C, strain nat1, hits give low values 0.994 | locus YDL074C, strain BRE1, hits give low values 1.02 | locus YDL101C, strain DUN1, hits give low values 1.02 | locus YDL134C, strain PPH21, hits give low values 1.01 | locus YDL185W, strain tfp1, hits give low values 1.01 | locus YDL192W, strain arf1, hits give low values 1.02 | locus YDR001C, strain nth1, hits give low values 0.993 | locus YDR069C, strain doa4, hits give low values 1 | locus YDR101C, strain arx1, hits give low values 1.02 | locus YDR137W, strain rgp1, hits give low values 0.867 | locus YDR150W, strain NUM1, hits give low values 1.01 | locus YDR159W, strain sac3, hits give low values 1.02 | locus YDR162C, strain NBP2, hits give low values 1.03 | locus YDR195W, strain ref2 1.01 | locus YDR297W, strain sur2, hits give low values 1 | locus YDR318W, strain mcm21, hits give low values 1.03 | locus YDR334W, strain swr1, hits give low values 1 | locus YDR335W, strain msn5, hits give low values 1.01 | locus YDR388W, hits give low values 1 | locus YDR392W, strain spt3, hits give low values 0.966 | locus YDR502C, strain sam2, hits give low values 1.01 | locus YEL003W, strain gim4, hits give low values 1.01 | locus YEL037C, strain rad23, hits give low values 0.999 | locus YEL061C, strain CIN8 (second series), hits give low values 0.999 | locus YEL061C, strain CIN8, hits give low values 1.01 | locus YER015W, strain faa2, hits give low values 0.987 | locus YER016W, strain bim1, hits give low values 0.993 | locus YER110C, hits give low values 1.03 | locus YER111C, strain swi4, hits give low values 0.999 | locus YER155C, strain BEM2 (second series), hits give low values 1.01 | locus YER155C, strain BEM2, hits give low values 1 | locus YER167W, strain BCK2, hits give low values 1.03 | locus YFR010W, strain ubp6, hits give low values 1.01 | locus YGL078C, strain dbp3, hits give low values 1.01 | locus YGL086W, strain mad1, hits give low values 1.03 | locus YGL167C, strain pmr1, hits give low values 0.986 | locus YGL173C, strain kem1, hits give low values 1 | locus YGL227W, strain vid30, hits give low values 0.988 | locus YGL240W, strain doc1, hits give low values 1 | locus YGL248W, strain PDE1, hits give low values 1.01 | locus YGL253W, strain hxk2, hits give low values 1 | locus YGR078C, strain PAC10, hits give low values 1.02 | locus YGR135W, strain pre9, hits give low values 1.02 | locus YGR229C, strain SMI1, hits give low values 1.02 | locus YGR252W, strain gcn5, hits give low values 1.06 | locus YHR013C, strain ard1, hits give low values 1.03 | locus YHR027C, strain rpn1, hits give low values 0.994 | locus YHR030C, strain SLT2, hits give low values 1.01 and 0.993 | locus YHR079C, strain IRE1 (second series), hits give low values 1.01 | locus YHR079C, strain IRE1, hits give low values 0.982 | locus YHR094C, strain hxt1, hits give low values 1.02 | locus YHR129C, strain ARP1, hits give low values 1 | locus YHR142W, strain chs7, hits give low values 1.01 | locus YHR200W, strain rpn10, hits give low values 1.02 | locus YIL066C, strain RNR3, hits give low values 1.02 | locus YIL073C, strain SPO22, hits give low values 1.1 | locus YIL125W, strain kgd1, hits give low values 1.01 | locus YIR030C, strain dcg1, hits give low values 1.02 | locus YJL092W, strain hpr5, hits give low values 0.996 | locus YJL095W, strain BCK1 (second series), hits give low values 0.992 | locus YJL095W, strain BCK1, hits give low values 1.01 and 0.973 | locus YJL115W, strain asf1, hits give low values 1 | locus YJL129C, strain trk1, hits give low values 1.02 | locus YJL134W, strain LCB3, hits give low values 1 | locus YJL154C, strain vps35, hits give low values 0.995 | locus YJL164C, strain tpk1, hits give low values 1.01 | locus YJL166W, strain qcr8, hits give low values 1.01 | locus YJL168C, strain set2, hits give low values 1 | locus YJL187C, strain SWE1 (second series), hits give low values 1.02 | locus YJL187C, strain SWE1, hits give low values 0.989 | locus YJR043C, strain POL32, hits give low values 1.03 | locus YJR066W, strain TOR1, hits give low values 0.925
